For 38 sequences, sensor-assay potency score (higher = more potent) results are on record in the OligoGym collection.
Further: reference of the scale not given here.

The first assay deals with NXF5. In words: pooled miR-30 sensor sort-seq; sequence = guide strand. To be noted: shRNA.
Regarding ATTTCTTTCAGTGATCTTCAGG, the sensor-assay potency score (higher = more potent) is -1.08.

The sequence TTACATAGGCAGACTGGTCCGA came in with a sensor-assay potency score (higher = more potent) of 0.61.

TACAGTTTGTTGTTGCACAAGT: the sensor-assay potency score (higher = more potent) is -0.398.

In another assay the target is OAS3. The description is as above. To be noted: shRNA.
For the sequence TGTAGCTCTGTGAAGCAGGTGG, the sensor-assay potency score (higher = more potent) was determined as 0.189.

In turn, TAGGCTGAAAGCATCCTTCTTA returned a sensor-assay potency score (higher = more potent) of 0.0263.

TTGAACTGGGAGTCCTTCCCGC yielded a sensor-assay potency score (higher = more potent) of -0.289.

Regarding TTCAGAATCACAGCCACCCTTG, the sensor-assay potency score (higher = more potent) is -0.336.

With TTCTCTACGAACTCCTTCCGCG, the sensor-assay potency score (higher = more potent) is -0.635.

The sequence TTCAACATCACAGCCATCCCTT had a sensor-assay potency score (higher = more potent) of -0.469.

As for TTTGTTCTGAGCCGCAACCTGG, the sensor-assay potency score (higher = more potent) is -1.14.

The sequence TTGTAGTCCGTGAAGCAGTTGA showed a sensor-assay potency score (higher = more potent) of -0.0592.

TACCAGTGCTTCACCAGCCGGA yielded a sensor-assay potency score (higher = more potent) of -0.364.

With TAGACTTGAGAGCTGGGCCTGG, the sensor-assay potency score (higher = more potent) was -0.478.

The sequence TTTGGTGCCAGAACTGAGCTGC gave a sensor-assay potency score (higher = more potent) of 0.736.

TTGACCGTCCAGTAGACACAGA registered a sensor-assay potency score (higher = more potent) of -0.525.

A further assay deals with OCA2. The assay is described as above. To be noted: shRNA.
TTGTCTTGGATCAAGGTTGAGC registered a sensor-assay potency score (higher = more potent) of -0.397.

Regarding TTTGTGAAGATCACTTCTGCAA, the sensor-assay potency score (higher = more potent) turned out to be 0.623.

As to AACAGTGCAGGACACAACCATC, the sensor-assay potency score (higher = more potent) was -1.7.

For TTATAAAGCTTTCTGTTCCAGT, the sensor-assay potency score (higher = more potent) was -0.265.

TTTGTTCTCCAACATATTCTAT registered a sensor-assay potency score (higher = more potent) of -1.25.

In the case of TAGCAGGTATCTTCGCTCCCAG, the sensor-assay potency score (higher = more potent) is -0.952.

In turn, TTGTTCTCCAACATATTCTATT yielded a sensor-assay potency score (higher = more potent) of -1.21.

The sequence TAACACATCCCAACAGTGCAGG yielded a sensor-assay potency score (higher = more potent) of -0.397.

In turn, TTGAGCACCTCACACAACCTTA showed a sensor-assay potency score (higher = more potent) of -0.642.

Sequence TTTTCTTCTTCAAACAGTGGGG returned a sensor-assay potency score (higher = more potent) of -0.306.

On to TTCAGTTCAACAATCTCACTGG, for which the sensor-assay potency score (higher = more potent) was 0.691.

For another assay, the target named is OCLM. The description is as above. To be noted: shRNA.
In turn, AAAGAATACCAGGATAGCCATA registered a sensor-assay potency score (higher = more potent) of -1.76.

In turn, AATACCACTCTTATAAAGGATT came in with a sensor-assay potency score (higher = more potent) of -1.36.

Sequence TCTGCTAAGGTAAATCTTTAAC had a sensor-assay potency score (higher = more potent) of -1.77.

Regarding ACTAATGTGTCTGCTAAGGTAA, the sensor-assay potency score (higher = more potent) was -1.12.

TAGAAGAGTATACTAATGTGTC showed a sensor-assay potency score (higher = more potent) of -0.0959.

TAATACCACTCTTATAAAGGAT had a sensor-assay potency score (higher = more potent) of -0.68.

TTTAAATAGAAGAGTATACTAA: the sensor-assay potency score (higher = more potent) was -0.591.

TACTAATGTGTCTGCTAAGGTA gave a sensor-assay potency score (higher = more potent) of -0.482.

AAGAGTATACTAATGTGTCTGC displayed a sensor-assay potency score (higher = more potent) of 0.0499.

The sequence ATAGAAGAGTATACTAATGTGT displayed a sensor-assay potency score (higher = more potent) of -0.144.

The sequence TTAAATAGAAGAGTATACTAAT had a sensor-assay potency score (higher = more potent) of -0.462.

Sequence TATACTAATGTGTCTGCTAAGG showed a sensor-assay potency score (higher = more potent) of -1.53.
